Source: PubChem BioAssay
GALR2 antag: GALR2 (human) receptor antagonism; O43603; 140,000 tested, 0.39% active; GALR2-expressing cells, antagonist mode; AID 828; inhibition, % at 4 µM; in the data active means inhibition above about 27%;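 further: cells stimulated with galanin 1-16 at roughly its EC80; 0% = agonist challenge control and 100% = basal control without agonist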
PostGolgi yeast: growth inhibition of a yeast mutant, post-Golgi transport screen. inhibition, % at 10 µM. post-Golgi transport phenotypic cell assay. AID 739. 98,000 tested, 0.9% active;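 further: yeast cells grown in 1536-well plates; yeast grown about 18 h at 30C before absorbance read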
PostGolgi ctrl: inhibits growth of the yeast control strain; 98,000 tested, 5% active; efflux-deficient yeast background strain, growth absorbance A615, 16 h; inhibition, % at 10 µM
S1P2 blocker: S1P2 (human) receptor antagonism. cell-based S1P2 antagonist assay, inhibition at 5 uM. AID 736. inhibition, % at 5 µM. O95136. 97,000 tested, 0.21% active; in the data active means inhibition above about 45%;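 further: CRE beta-lactamase reporter cells expressing human S1P2 stimulated with S1P; 0% = agonist at EC80 alone and 100% = agonist plus reference antagonist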
Target sequence (O95136 whole entry, looked up): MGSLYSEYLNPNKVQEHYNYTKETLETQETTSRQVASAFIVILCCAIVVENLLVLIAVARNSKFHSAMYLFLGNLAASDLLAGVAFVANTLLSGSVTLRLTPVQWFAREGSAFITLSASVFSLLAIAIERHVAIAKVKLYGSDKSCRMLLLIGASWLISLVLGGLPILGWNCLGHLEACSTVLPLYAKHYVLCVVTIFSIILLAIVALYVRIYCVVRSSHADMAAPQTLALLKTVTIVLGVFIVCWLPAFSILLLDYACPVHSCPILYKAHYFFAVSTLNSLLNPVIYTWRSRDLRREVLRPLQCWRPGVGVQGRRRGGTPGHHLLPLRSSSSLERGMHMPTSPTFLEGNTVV
GALR2 ag: GALR2 (human) receptor agonism | activation, % (test concentration not listed) | AID 803 | 140,000 tested, 0.48% active | GALR2-expressing cells, agonist activation read-out; in the data active means activation above about 5%, passing the limit was not always enough;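 further: 0% = vehicle buffer wells and 100% = reference agonist at full effect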
S1P2 ag: agonists of human S1P2 receptor | O95136 | S1P2-expressing cell line, agonist reporter read-out | activation, % at 4.5 µM | 97,000 tested, 0.46% active; in the data active means activation above about 16%;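 further: 0% = vehicle low control and 100% = maximal reference agonist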
Numbers without * were called inactive; · = no result given. This excerpt belongs to a sample that is enriched for hits. Unless noted, no stated cut-off is given here; in the data, active means inhibition above about 30%; inactive means the rest.

SMILES	GALR2 antag	PostGolgi yeast	PostGolgi ctrl	S1P2 blocker	GALR2 ag	S1P2 ag
COc1ccc(-c2onc(C)c2-c2ccccc2)c(O)c1	4	2	18	-17	-1	-3
Cc1cc2n(n1)C(c1ccccc1)CC(c1ccc(Br)cc1)=N2 (configuration not stated)	5	·	·	·	0	·
O=C(Cc1ccccc1)NC1c2ccccc2-c2ccccc21	-5	·	·	·	1	·
COc1ccc(/C=N/NC(=O)c2ccc(COc3ccccc3Cl)o2)c(OC)c1C	0	·	·	·	8.0*	·
CC(C)CCOc1ccc(Cl)cc1CN1CCOCC1	-6	32*	37*	4	-1	-7
C=C(C)CNC(=S)N/N=C1\CCCCc2ccccc21	6	·	·	·	6.1*	·
CCCCn1nnc(NC(=S)NC(=O)c2cccs2)n1	1	·	·	·	-1	·
CC(=O)c1cccc(S(=O)(=O)NCC2CCCCC2)c1	13	·	·	·	0	·
CON/C=C(\C=Nc1ccc(Cl)cc1)c1ncc(C(F)(F)F)cc1Cl	-2	-4	8	47*	-2	-5
O=C(Cn1c(C(=O)NCc2ccco2)cc2sccc21)c1ccccc1	25	-4	44*	-9	-1	0
O=C(NCCc1ccccc1)C(=O)N/N=C/c1ccc2c(c1)OCO2	7	-15	-1	-14	0	7
COC(=O)c1sccc1NC(=O)CN1CCN(c2ccc(F)cc2)CC1	-5	-1	32*	·	0	·
CCOc1cc(N(CC)CC)ccc1/C=C(/C#N)c1nc2ccccc2[nH]1	23	12	50*	6	-1	12
O=C(CCC1CCCC1)Nc1nnc(-c2ccc3c(c2)OCO3)s1	-11	·	·	·	-2	·
Cc1ccc(NC(=O)Cn2cncc2-c2ccc([N+](=O)[O-])cc2)cc1C	-4	1	33*	3	1	-5
CCc1ccc(NC(=O)c2ccc3c(c2)C(=O)N(CCOC)C3Nc2ccc(CC)cc2)cc1 (configuration not stated)	1	·	·	·	3	·
Cc1c(Nc2nc3ccccc3nc2N2CCN(c3ccccc3)CC2)c(=O)n(-c2ccccc2)n1C	2	2	34*	-18	-4	-8
O=C(Cc1ccc(Br)cc1)NC1CCCCC1	-8	7	6	2	-4	-4
CCOC(=O)c1c(N)sc2c(NC(C)=O)cccc12	-1	0	-2	6	-1	0
CNC(=O)CSc1nc2nc(C)cc(C)n2n1	-8	0	2	15	-2	0
Cc1cc(C)nc(N2CCCC(C(=O)Nc3nnc(C)s3)C2)n1 (configuration not stated)	4	5	-2	3	-4	-8
Cc1ccc(-c2nnc3sc(CCc4ccccc4)nn23)cc1	-1	6	30*	11	-2	-6
COc1ccc(CCC(=O)N2CCN(S(=O)(=O)c3ccc4ccccc4c3)CC2)cc1	-1	0	37*	12	0	-4
COC(=O)c1ccc2c(c1)C(C)(C)C(/C=C/c1ccc(O)cc1)=[N+]2C	25	16	21	37	6.8*	6
COC(=O)c1ccc(-n2nnnc2SCC(=O)Nc2cc(OC)ccc2OC)cc1	-3	-3	6	12	-3	-8
SMILES	GALR2 antag	PostGolgi yeast	PostGolgi ctrl	S1P2 blocker	GALR2 ag	S1P2 ag
CCCc1cc(-c2[nH]ncc2-c2ccc3c(c2)OCCCO3)c(O)cc1OC	-19	15	40*	-12	0	-3
CN(C)c1cc[n+](Cc2c(Cl)cccc2Cl)cc1	4	·	·	-10	-1	-2
CC(=O)Nc1ccccc1-c1nc2ccccc2nc1OCC(=O)c1ccc2ccccc2c1	-7	3	16	2	-2	-7
N=c1c(C(=O)NCc2ccco2)cc2c(=O)n3ccccc3nc2n1Cc1ccc(Cl)cc1	-23	11	35*	-37	5.2*	29*
CC1CCN(S(=O)(=O)c2ccc3ccccc3c2)CC1	-4	5	34*	-15	0	0
O=C(NNc1nc2ccc(Cl)cc2s1)c1cc(-c2cccs2)nc2ccccc12	-5	·	·	·	-1	·
O=S(=O)(C=C(c1ccccc1)c1ccccc1)c1ccccc1	4	-5	36*	-7	-2	-7
C=CCNC(=O)COC(=O)c1ccc(Cl)c(S(=O)(=O)N(Cc2ccccc2)c2ccccc2)c1	-14	·	·	·	0	·
